From the supplement of paper PMC8728848
The full list was thinned out, with the strongest signals kept by preference.

Tests used:
Test in all cases: glycan array binding signal (z-score within array); higher = stronger binding
Conditions in all cases: glycan notation: IUPAC condensed, linker removed
[1] = target: Fuc(a1-2)Gal(b1-3)GalNAc(a1-3)[Fuc(a1-2)]Gal(b1-4)GlcNAc
Method in brief: (§1)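 Negative Z-scores can be read as non-binding. The Z-score is calculated within each array and then averaged across arrays of one protein sequence at different concentrations or buffers and across linkers. Arrays, 3228 in all, were curated from the Consortium for Functional Glycomics database and kept only where the protein sequence was available.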

[2] = target: Fuc(a1-2)Gal(b1-3)GalNAc(b1-3)Gal
Method in brief: as §1

[3] = target: Fuc(a1-2)Gal(b1-3)GalNAc(b1-4)[Neu5Ac(a2-3)]Gal(b1-4)Glc
Method in brief: as §1

[4] = target: Fuc(a1-2)Gal(b1-3)GlcNAc(b1-2)Man(a1-3)[Fuc(a1-2)Gal(b1-3)GlcNAc(b1-2)Man(a1-6)]Man(b1-4)GlcNAc(b1-4)[Fuc(a1-6)]GlcNAc
Method in brief: as §1

[5] = target: Fuc(a1-2)Gal(b1-3)[Fuc(a1-4)]GlcNAc(b1-2)Man(a1-3)[Fuc(a1-2)Gal(b1-3)[Fuc(a1-4)]GlcNAc(b1-2)Man(a1-3)]Man(b1-4)GlcNAc(b1-4)GlcNAc
Method in brief: as §1

Fuc(a1-2)Gal(b1-4)Glc6S = target: Fuc(a1-2)Gal(b1-4)Glc6S
Method in brief: as §1

[6] = target: Fuc(a1-2)Gal(b1-4)GlcNAc(b1-2)Man(a1-3)[Fuc(a1-2)Gal(b1-4)GlcNAc(b1-2)Man(a1-6)]Man(b1-4)GlcNAc(b1-4)[Fuc(a1-6)]GlcNAc
Method in brief: as §1

[7] = target: Fuc(a1-2)Gal(b1-4)GlcNAc(b1-3)Gal(b1-4)GlcNAc(b1-2)Man(a1-3)[Fuc(a1-2)Gal(b1-4)GlcNAc(b1-3)Gal(b1-4)GlcNAc(b1-2)Man(a1-6)]Man(b1-4)GlcNAc(b1-4)GlcNAc
Method in brief: as §1

[8] = target: Fuc(a1-2)Gal(b1-4)[Fuc(a1-3)]GlcNAc(b1-3)GalNAc
Method in brief: as §1

[9] = target: Fuc(a1-2)Gal6S(b1-3)GlcNAc6S
Method in brief: as §1

[10] = target: Fuc(a1-2)[Gal(a1-3)]Gal(b1-4)GlcNAc(b1-3)[Fuc(a1-2)[Gal(a1-3)]Gal(b1-4)GlcNAc(b1-6)]GalNAc
Method in brief: as §1

[11] = target: Fuc(a1-2)[Gal(a1-3)]Gal(b1-4)[Fuc(a1-3)]Glc
Method in brief: as §1

[12] = target: Fuc(a1-2)[GalNAc(a1-3)]Gal(b1-3)GlcNAc(b1-6)GalNAc
Method in brief: as §1

[13] = target: Fuc(a1-2)[GalNAc(a1-3)]Gal(b1-4)Glc
Method in brief: as §1

[14] = target: Fuc(a1-2)[GalNAc(a1-3)]Gal(b1-4)GlcNAc
Method in brief: as §1

[15] = target: Fuc(a1-2)[GalNAc(a1-3)]Gal(b1-4)GlcNAc(b1-2)Man
Method in brief: as §1

[16] = target: Fuc(a1-3)[Gal(b1-4)]GlcNAc(b1-3)Gal(b1-4)[Fuc(a1-3)]GlcNAc
Method in brief: as §1

[17] = target: Fuc(a1-3)[Gal(b1-4)]GlcNAc(b1-6)GalNAc
Method in brief: as §1

[18] = target: Fuc(a1-3)[Gal3S(b1-4)]GlcNAc6S
Method in brief: as §1

Fuc(a1-4)GlcNAc = target: Fuc(a1-4)GlcNAc
Method in brief: as §1

Gal(b1-3)Gal = target: Gal(b1-3)Gal
Method in brief: as §1

Gal(b1-3)Gal(b1-4)GlcNAc = target: Gal(b1-3)Gal(b1-4)GlcNAc
Method in brief: as §1

[19] = target: Gal(b1-3)GalNAc(a1-3)[Fuc(a1-2)]Gal(b1-4)GlcNAc
Method in brief: as §1

[20] = target: Gal(b1-3)GlcNAc(b1-3)Gal(b1-4)GlcNAc(b1-6)[Gal(b1-3)GlcNAc(b1-3)]Gal(b1-4)Glc
Method in brief: as §1

[21] = target: Gal(b1-3)[Neu5Ac(a2-6)]GlcNAc(b1-4)Gal(b1-4)Glc
Method in brief: as §1

Gal(b1-4)Gal = target: Gal(b1-4)Gal
Method in brief: as §1

[22] = target: Gal(b1-4)GlcNAc(b1-2)Man(a1-3)[GlcNAc(b1-4)][Gal(b1-4)GlcNAc(b1-2)Man(a1-6)]Man(b1-4)GlcNAc(b1-4)GlcNAc
Method in brief: as §1

[23] = target: Gal(b1-4)GlcNAc(b1-2)[Gal(b1-4)GlcNAc(b1-6)]Man(a1-6)[Gal(b1-4)GlcNAc(b1-2)Man(a1-3)]Man(b1-4)GlcNAc(b1-4)GlcNAc
Method in brief: as §1

[24] = target: Gal(b1-4)GlcNAc(b1-2)[Gal(b1-4)GlcNAc(b1-6)]Man(a1-6)[Gal(b1-4)GlcNAc(b1-2)Man(a1-3)]Man(b1-4)GlcNAc(b1-4)[Fuc(a1-6)]GlcNAc
Method in brief: as §1

[25] = target: Gal(b1-4)GlcNAc(b1-3)Gal(b1-4)GlcNAc
Method in brief: as §1

B1: SabA (Helicobacter pylori) (protein)
chain: MGSSHHHHHHSSGLVPRGSHMENLYFQGEDNGFFVSAGYQIGEAVQMVKNTGELKNLNEKYEQLSQYLNQVASLKQSIQNANNIELVNSSLNYLKSFTNNNYNSTTQSPIFNAVQAVITSVLGFWSLYAGNYFTFFVGKKVGDSGQPASVQGNPPFKTIIENCSGIENCAMDQTTYDKMKKLAEDLQAAQTNSATKGNNLCALSGCAATDSTSNPPNSTVSNALNLAQQLMDLIANTKTAMMWKNIVISGVSNTSGAITSTNYPTQYAVFNNIKAMIPILQQAVTLSQSNHTLSASLQAQATGSQTNPKFAKDIYTFAQNQKQVISYAQDIFNLFNSIPAEQYKYLEKAYLKIPNAGSTPTNPYRQVVNLNQEVQTIKNNVSYYGNRVDAALSVARDVYNLKSNQAEIVTAYNDAKTLSEEISKLPHNQVNTKDIVTLPYDKNAPAAGQSNYQINPEQQSNLNQALAAMSNNPFKKVGMISSQNNNGA
Question: What does the source list for B1?
Answer: glycan array binding signal (z-score) [1]: 0.026; glycan array binding signal (z-score) [2]: -0.181; glycan array binding signal (z-score) [3]: 0.208; glycan array binding signal (z-score) [4]: 1.55; glycan array binding signal (z-score) [5]: 3.91; glycan array binding signal (z-score) (Fuc(a1-2)Gal(b1-4)Glc6S): 0.21; glycan array binding signal (z-score) [6]: 2.49; glycan array binding signal (z-score) [7]: 0.579; glycan array binding signal (z-score) [8]: 2.43; glycan array binding signal (z-score) [9]: 3.74; glycan array binding signal (z-score) [10]: 2.78; glycan array binding signal (z-score) [11]: -0.48; glycan array binding signal (z-score) [12]: -0.962; glycan array binding signal (z-score) [13]: -0.596; glycan array binding signal (z-score) [14]: -0.145; glycan array binding signal (z-score) [15]: -0.319; glycan array binding signal (z-score) [16]: 1.26; glycan array binding signal (z-score) [17]: 1.95; glycan array binding signal (z-score) [18]: -0.083; glycan array binding signal (z-score) (Fuc(a1-4)GlcNAc): 2.89; glycan array binding signal (z-score) (Gal(b1-3)Gal): -0.298; glycan array binding signal (z-score) (Gal(b1-3)Gal(b1-4)GlcNAc): -0.637; glycan array binding signal (z-score) [19]: -0.576; glycan array binding signal (z-score) [20]: -0.24; glycan array binding signal (z-score) [21]: 0.532; glycan array binding signal (z-score) (Gal(b1-4)Gal): 0.204; glycan array binding signal (z-score) [22]: -0.111; glycan array binding signal (z-score) [23]: 0.291; glycan array binding signal (z-score) [24]: 0.877; glycan array binding signal (z-score) [25]: -0.924
